# According to article PMC7862700, “An all-to-all approach to the identification of sequence-specific readers for epigenetic DNA modifications on cytosine”:
# Assays:
# Assay in all cases: DAPPL (digital affinity profiling via proximity ligation, sequencing); 10 mM Tris-HCl pH 7.5, 50 mM NaCl, 1 mM DTT, 4% glycerol, room temperature, 30 min; GST-TFs on glutathione beads, 16-mer random dsDNA library, 0.1% formaldehyde crosslink after washing; high values mean tight binding
# Conditions in all cases: protein: recombinant; tags: N-terminal GST; dsDNA, one strand shown
# [1] = molecular target: T1, FLI1 (Homo sapiens, UniProt Q01543 1-452)
# T1 sequence: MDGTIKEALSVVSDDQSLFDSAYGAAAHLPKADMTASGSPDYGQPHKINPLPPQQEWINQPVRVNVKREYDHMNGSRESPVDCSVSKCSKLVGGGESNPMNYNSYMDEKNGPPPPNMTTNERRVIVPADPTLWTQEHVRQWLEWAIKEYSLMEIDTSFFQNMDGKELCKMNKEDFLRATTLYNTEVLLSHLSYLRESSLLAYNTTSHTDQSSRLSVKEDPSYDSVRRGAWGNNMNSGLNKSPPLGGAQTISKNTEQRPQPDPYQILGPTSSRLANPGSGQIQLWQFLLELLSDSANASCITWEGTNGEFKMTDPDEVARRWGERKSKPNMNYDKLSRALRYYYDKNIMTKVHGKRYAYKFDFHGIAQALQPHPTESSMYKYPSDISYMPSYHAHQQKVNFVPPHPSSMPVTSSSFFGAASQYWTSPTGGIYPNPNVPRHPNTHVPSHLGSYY
# How it was run: (§1)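 After expression in yeast as GST fusions, human transcription factors were bound to glutathione beads, DNA-barcoded and mixed with a tag-only sample. The pools were incubated with 200 nmole of a 16-mer random double-stranded DNA library in Tris/NaCl/DTT/glycerol buffer (30 min, room temperature), washed and crosslinked with 0.1% formaldehyde. Proximity ligation with BsaI/T4 ligase ran for 1 h at 37 °C, before PCR amplification and sequencing on an Illumina NextSeq500. Binding signal is a hexamer's read frequency for a factor divided by its frequency for the tag-only sample.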
# [2] = molecular target: T2, GABPA (Homo sapiens, UniProt Q06546 1-454)
# T2 sequence: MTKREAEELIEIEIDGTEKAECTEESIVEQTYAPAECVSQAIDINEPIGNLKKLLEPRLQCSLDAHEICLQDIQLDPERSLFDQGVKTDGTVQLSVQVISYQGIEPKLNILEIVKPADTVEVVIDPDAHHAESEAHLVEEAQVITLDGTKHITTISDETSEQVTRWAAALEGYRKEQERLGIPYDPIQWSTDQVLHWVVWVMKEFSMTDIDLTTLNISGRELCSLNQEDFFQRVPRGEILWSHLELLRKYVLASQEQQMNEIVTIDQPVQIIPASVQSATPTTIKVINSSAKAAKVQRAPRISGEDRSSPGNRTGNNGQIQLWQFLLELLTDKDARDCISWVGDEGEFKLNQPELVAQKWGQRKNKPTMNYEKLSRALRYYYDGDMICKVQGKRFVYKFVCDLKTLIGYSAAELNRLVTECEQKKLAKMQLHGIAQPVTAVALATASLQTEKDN
# How it was run: as §1
# [3] = molecular target: T3, ERG (Homo sapiens, UniProt P11308 1-479)
# T3 sequence: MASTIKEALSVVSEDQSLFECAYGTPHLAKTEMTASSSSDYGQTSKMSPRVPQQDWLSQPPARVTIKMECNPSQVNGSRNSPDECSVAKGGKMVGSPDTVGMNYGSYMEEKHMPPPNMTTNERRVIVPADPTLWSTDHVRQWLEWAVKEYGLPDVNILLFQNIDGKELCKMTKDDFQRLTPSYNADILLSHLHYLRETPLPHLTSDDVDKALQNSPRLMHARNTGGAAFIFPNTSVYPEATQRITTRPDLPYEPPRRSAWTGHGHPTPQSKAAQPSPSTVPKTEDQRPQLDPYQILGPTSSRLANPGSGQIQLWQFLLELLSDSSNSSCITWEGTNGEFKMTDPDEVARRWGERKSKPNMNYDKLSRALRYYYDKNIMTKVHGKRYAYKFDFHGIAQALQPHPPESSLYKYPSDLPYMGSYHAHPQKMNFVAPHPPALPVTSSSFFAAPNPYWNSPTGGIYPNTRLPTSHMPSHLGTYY
# How it was run: as §1
# [4] = molecular target: ELF1 (Homo sapiens, UniProt P32519 1-619)
# Chain of ELF1 (P32519 whole entry): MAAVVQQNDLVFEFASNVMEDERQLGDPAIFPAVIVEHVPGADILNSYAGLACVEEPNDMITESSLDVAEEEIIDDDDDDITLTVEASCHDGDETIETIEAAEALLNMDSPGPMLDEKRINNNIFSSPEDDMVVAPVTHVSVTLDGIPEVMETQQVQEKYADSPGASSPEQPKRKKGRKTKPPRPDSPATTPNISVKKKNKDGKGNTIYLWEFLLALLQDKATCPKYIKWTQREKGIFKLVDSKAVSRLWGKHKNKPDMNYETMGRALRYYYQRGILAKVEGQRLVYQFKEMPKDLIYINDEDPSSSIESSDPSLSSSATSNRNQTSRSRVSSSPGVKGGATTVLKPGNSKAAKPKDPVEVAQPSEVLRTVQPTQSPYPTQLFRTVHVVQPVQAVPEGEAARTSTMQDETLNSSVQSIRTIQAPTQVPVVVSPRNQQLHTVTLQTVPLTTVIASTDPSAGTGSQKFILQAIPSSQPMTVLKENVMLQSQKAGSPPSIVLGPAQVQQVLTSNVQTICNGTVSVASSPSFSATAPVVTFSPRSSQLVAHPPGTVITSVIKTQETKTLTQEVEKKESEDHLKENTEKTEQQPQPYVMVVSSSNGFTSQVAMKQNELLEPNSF
# How it was run: as §1
# [5] = molecular target: T4, EHF (Homo sapiens, UniProt Q9NZC4 1-300)
# T4 sequence: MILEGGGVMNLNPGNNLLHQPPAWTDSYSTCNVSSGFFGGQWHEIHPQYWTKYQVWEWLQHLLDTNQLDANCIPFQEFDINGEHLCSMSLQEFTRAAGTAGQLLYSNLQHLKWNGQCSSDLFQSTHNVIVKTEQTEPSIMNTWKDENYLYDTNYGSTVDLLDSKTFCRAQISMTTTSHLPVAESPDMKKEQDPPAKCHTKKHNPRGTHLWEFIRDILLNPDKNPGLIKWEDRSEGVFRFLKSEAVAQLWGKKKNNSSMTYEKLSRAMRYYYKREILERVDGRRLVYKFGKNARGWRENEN
# How it was run: as §1
# [6] = molecular target: SPI1 (Homo sapiens, UniProt P17947 1-270)
# How it was run: as §1
# [7] = molecular target: SPIB (Homo sapiens, UniProt Q01892 1-262)
# Chain of SPIB (Q01892 whole entry): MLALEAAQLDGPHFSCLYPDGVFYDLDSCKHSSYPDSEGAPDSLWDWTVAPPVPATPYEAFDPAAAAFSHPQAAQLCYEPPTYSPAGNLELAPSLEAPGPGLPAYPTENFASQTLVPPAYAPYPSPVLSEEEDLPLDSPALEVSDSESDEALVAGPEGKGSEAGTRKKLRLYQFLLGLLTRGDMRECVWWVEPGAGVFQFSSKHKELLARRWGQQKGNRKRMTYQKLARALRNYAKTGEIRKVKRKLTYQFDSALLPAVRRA
# How it was run: as §1
# [8] = molecular target: T5, ELK3 (Homo sapiens, UniProt P41970 1-407)
# T5 sequence: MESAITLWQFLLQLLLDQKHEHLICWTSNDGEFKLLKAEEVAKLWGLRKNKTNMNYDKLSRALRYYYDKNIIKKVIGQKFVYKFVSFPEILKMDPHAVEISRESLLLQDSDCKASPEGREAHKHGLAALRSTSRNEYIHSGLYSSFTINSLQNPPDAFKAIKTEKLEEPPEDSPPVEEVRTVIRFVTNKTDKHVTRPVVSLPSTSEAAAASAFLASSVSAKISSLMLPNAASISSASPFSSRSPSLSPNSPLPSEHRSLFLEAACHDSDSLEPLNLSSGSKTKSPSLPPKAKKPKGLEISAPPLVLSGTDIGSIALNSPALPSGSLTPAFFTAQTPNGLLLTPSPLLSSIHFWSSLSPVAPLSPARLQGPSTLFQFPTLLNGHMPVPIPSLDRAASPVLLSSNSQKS
# How it was run: as §1
# [9] = molecular target: T6, FEV (Homo sapiens, UniProt Q99581 1-238)
# T6 sequence: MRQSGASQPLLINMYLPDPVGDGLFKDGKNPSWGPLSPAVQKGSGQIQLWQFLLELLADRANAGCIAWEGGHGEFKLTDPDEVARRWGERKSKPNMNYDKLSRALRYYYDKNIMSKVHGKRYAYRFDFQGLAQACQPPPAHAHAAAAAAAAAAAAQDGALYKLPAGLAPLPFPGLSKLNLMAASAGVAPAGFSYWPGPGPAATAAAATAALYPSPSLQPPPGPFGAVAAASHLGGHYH
# How it was run: as §1
# [10] = molecular target: ETV5 (Homo sapiens, UniProt P41161 1-510)
# Chain of ETV5 (P41161 whole entry): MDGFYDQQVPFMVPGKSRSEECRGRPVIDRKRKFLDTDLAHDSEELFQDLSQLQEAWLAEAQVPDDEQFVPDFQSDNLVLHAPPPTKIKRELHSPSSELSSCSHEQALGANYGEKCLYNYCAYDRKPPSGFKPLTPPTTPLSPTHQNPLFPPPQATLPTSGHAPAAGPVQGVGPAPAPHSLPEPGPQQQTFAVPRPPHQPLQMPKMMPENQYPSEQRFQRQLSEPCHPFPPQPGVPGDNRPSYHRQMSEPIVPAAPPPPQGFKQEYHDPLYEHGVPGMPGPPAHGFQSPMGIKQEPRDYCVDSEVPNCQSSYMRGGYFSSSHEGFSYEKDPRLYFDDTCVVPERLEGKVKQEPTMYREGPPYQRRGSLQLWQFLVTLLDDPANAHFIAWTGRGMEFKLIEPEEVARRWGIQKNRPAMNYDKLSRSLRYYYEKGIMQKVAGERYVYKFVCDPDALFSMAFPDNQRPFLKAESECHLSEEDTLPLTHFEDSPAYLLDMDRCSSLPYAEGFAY
# How it was run: as §1
# [11] = molecular target: T7, SPIC (Homo sapiens, UniProt Q8N5J4 1-248)
# T7 sequence: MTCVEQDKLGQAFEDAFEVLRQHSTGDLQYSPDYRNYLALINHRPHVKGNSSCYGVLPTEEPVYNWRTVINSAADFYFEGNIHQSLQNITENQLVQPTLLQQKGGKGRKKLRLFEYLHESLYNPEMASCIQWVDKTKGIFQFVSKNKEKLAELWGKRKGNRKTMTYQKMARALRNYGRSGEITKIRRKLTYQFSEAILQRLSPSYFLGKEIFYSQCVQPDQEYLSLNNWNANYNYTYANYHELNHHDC
# How it was run: as §1
# [12] = molecular target: ELF4 (Homo sapiens, UniProt Q99607 1-663)
# Chain of ELF4 (Q99607 whole entry): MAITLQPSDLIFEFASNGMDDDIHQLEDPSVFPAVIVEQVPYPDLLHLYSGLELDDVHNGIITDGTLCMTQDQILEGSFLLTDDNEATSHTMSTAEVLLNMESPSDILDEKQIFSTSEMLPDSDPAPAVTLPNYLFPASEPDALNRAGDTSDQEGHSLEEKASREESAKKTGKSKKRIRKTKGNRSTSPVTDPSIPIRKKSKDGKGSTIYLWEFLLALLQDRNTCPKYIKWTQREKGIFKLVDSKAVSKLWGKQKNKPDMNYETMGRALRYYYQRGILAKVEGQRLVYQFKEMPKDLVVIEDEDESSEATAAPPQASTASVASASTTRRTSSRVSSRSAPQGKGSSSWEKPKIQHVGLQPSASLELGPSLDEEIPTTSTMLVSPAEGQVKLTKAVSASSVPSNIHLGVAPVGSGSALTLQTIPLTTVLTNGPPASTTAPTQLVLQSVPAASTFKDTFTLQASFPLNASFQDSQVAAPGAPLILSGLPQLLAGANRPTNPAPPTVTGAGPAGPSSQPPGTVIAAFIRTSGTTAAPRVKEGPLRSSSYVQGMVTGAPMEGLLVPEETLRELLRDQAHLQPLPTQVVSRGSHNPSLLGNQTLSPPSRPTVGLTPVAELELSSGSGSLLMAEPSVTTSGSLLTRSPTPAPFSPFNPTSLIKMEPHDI
# How it was run: as §1
# [13] = molecular target: ETV1 (Homo sapiens, UniProt P50549 1-477)
# Chain of ETV1 (P50549 whole entry): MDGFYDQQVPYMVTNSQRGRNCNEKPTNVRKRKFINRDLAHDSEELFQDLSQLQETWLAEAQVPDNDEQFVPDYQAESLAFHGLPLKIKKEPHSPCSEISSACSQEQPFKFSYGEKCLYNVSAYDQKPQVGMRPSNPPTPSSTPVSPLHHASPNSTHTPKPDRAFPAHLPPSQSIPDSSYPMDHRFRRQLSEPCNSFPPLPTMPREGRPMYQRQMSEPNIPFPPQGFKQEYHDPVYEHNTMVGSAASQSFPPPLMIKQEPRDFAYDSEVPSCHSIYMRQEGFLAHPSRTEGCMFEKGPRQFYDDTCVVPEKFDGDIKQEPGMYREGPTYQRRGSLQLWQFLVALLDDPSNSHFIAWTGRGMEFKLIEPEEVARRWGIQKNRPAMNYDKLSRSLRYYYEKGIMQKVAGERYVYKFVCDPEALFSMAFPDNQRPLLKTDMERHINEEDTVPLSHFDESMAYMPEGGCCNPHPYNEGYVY
# How it was run: as §1
# [14] = molecular target: T8, ERF (Homo sapiens, UniProt P50548 1-548)
# T8 sequence: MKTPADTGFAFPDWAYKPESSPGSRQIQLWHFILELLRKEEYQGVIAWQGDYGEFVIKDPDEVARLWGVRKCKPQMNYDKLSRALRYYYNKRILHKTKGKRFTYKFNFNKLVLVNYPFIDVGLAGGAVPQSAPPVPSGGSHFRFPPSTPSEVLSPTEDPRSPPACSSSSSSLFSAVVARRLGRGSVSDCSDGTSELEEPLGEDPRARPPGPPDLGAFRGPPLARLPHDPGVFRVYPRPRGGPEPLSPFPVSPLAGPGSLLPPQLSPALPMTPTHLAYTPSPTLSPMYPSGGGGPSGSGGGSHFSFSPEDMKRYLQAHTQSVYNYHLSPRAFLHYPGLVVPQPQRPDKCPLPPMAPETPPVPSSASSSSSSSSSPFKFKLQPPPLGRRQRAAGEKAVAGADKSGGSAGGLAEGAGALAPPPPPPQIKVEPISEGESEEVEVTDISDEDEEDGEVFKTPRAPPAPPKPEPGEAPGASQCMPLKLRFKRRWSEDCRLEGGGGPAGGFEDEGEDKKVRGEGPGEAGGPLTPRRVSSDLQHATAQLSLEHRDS
# How it was run: as §1
# [15] = molecular target: T9, ETV3L (Homo sapiens, UniProt Q6ZN32 1-361)
# T9 sequence: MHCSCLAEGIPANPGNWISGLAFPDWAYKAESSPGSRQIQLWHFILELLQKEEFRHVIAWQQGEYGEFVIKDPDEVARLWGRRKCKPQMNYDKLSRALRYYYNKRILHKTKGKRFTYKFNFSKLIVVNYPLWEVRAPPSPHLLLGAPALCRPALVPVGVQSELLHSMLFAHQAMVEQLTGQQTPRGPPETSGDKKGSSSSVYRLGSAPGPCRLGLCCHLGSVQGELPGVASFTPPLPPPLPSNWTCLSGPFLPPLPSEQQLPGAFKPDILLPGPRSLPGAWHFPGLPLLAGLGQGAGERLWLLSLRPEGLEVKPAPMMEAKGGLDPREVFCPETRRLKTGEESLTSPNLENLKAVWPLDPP
# How it was run: as §1
# [16] = molecular target: T10, ETS2 (Homo sapiens, UniProt P15036 1-469)
# T10 sequence: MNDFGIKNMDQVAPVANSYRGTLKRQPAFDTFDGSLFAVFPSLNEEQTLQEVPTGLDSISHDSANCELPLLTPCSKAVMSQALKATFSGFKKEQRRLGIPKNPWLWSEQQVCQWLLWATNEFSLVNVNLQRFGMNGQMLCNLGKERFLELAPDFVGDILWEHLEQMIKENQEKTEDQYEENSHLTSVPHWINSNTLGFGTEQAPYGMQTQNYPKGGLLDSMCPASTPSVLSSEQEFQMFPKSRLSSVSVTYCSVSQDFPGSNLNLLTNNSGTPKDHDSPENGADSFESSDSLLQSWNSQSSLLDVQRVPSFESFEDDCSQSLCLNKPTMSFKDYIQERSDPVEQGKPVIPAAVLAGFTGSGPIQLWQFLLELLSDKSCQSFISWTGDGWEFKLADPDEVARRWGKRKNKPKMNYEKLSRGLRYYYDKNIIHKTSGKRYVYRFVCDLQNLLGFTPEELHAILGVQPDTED
# How it was run: as §1
# [17] = molecular target: T11, SPDEF (Homo sapiens, UniProt O95238 1-335)
# T11 sequence: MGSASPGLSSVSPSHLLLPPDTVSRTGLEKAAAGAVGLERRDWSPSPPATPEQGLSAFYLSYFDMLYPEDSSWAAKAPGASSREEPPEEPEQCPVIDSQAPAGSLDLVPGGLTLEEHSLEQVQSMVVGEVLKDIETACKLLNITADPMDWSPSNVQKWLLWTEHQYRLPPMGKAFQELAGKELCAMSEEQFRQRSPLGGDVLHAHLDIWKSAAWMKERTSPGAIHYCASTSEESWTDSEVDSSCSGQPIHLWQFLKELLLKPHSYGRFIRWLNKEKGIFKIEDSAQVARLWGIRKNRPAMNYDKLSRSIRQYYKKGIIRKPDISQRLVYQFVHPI
# How it was run: as §1
# [18] = molecular target: T12, ETV3 (Homo sapiens, UniProt P41162-2 1-143)
# T12 sequence: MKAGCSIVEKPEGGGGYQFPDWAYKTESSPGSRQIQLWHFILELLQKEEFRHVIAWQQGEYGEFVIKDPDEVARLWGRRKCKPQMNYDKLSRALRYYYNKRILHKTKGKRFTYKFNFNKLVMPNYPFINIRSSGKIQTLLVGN
# How it was run: as §1
# [19] = molecular target: ETV6 (Homo sapiens, UniProt P41212 1-452)
# Chain of ETV6 (P41212 whole entry): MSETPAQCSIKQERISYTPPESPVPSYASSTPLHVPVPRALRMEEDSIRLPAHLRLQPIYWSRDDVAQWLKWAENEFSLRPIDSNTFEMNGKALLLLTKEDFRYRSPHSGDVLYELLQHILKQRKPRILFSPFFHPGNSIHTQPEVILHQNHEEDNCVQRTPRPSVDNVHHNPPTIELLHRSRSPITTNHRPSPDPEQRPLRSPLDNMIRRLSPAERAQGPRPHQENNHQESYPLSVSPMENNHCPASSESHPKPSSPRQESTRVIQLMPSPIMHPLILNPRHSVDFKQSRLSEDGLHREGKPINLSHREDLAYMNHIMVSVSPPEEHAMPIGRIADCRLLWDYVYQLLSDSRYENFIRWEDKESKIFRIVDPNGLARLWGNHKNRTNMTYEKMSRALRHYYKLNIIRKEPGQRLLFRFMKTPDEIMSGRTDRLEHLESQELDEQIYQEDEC
# How it was run: as §1
sequence,measurement,setting,value
ATACCG,binding signal,[1],"1.16 fold enrichment (6-mer frequency, TF over GST control)"
same,binding signal,[2],"1.02 fold enrichment (6-mer frequency, TF over GST control)"
same,binding signal,[3],"1.16 fold enrichment (6-mer frequency, TF over GST control)"
same,binding signal,[4],"1.11 fold enrichment (6-mer frequency, TF over GST control)"
same,binding signal,[5],"1.12 fold enrichment (6-mer frequency, TF over GST control)"
same,binding signal,[6],"1.06 fold enrichment (6-mer frequency, TF over GST control)"
same,binding signal,[7],"1.12 fold enrichment (6-mer frequency, TF over GST control)"
same,binding signal,[8],"1.15 fold enrichment (6-mer frequency, TF over GST control)"
same,binding signal,[9],"1.25 fold enrichment (6-mer frequency, TF over GST control)"
same,binding signal,[10],"1.1 fold enrichment (6-mer frequency, TF over GST control)"
same,binding signal,[11],"1.05 fold enrichment (6-mer frequency, TF over GST control)"
same,binding signal,[12],"1.12 fold enrichment (6-mer frequency, TF over GST control)"
same,binding signal,[13],"1.14 fold enrichment (6-mer frequency, TF over GST control)"
same,binding signal,[14],"1.08 fold enrichment (6-mer frequency, TF over GST control)"
same,binding signal,[15],"1.1 fold enrichment (6-mer frequency, TF over GST control)"
same,binding signal,[16],"1.11 fold enrichment (6-mer frequency, TF over GST control)"
same,binding signal,[17],"1.19 fold enrichment (6-mer frequency, TF over GST control)"
same,binding signal,[18],"1.2 fold enrichment (6-mer frequency, TF over GST control)"
same,binding signal,[19],"1.09 fold enrichment (6-mer frequency, TF over GST control)"
